Screening results deposited in PubChem BioAssay by National Center for Advancing Translational Sciences (NCATS).
TsaE inh = YjeE (TsaE) inhibition, E. coli. purified YjeE enzyme, qHTS inhibition assay. P0AF67. hit rate 0.05% among 71,000. Potency, µM
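Fluorescence polarization of a BODIPY Texas Red–ADP probe (2 uM) bound to purified YjeE (10 uM) was read after 15 min room-temperature incubation with compounds. Loss of polarization marks inhibitors; ADP serves as titrated control.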
15-hLO inh = blocks human 15-lipoxygenase activity. Potency, µM (doses to about 57.1 µM), without a hit: at the highest dose activity change, negative = inhibition, hits mostly inhibitors. AID 887. hit rate 1.4% among 74,000. purified 15hLO-1, xylenol orange hydroperoxide absorbance. P16050; note: potency is the fitted concentration of half-maximal effect; % is set by controls: 0 for no effect and ±100 for the full control effect; nearly all actives have a fitted effect of over 55% in size
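Purified human 15hLO-1 (40 nM final) in 25 mM Hepes pH 7.5, 0.01% Triton X-100 was preincubated with compound 15 min at room temperature, then reacted 6 min with 50 uM arachidonic acid; hydroperoxide detected by Fe-XO, 573/405 nm absorbance ratio.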
BRCT inh red = disrupts BRCA1 BRCT binding to phosphoprotein, red fluorophore readout; P38398; BRCT-phosphopeptide binding, red fluorescence polarization; Potency, µM (top dose mostly 76.9 µM), without a hit: at the highest dose activity change, negative = inhibition, most hits filed as inhibitors; hit rate 0.03% among 75,000; AID 892; note: % is set by controls: 0 for no effect and ±100 for the full control effect
Target sequence (P38398 whole entry, looked up): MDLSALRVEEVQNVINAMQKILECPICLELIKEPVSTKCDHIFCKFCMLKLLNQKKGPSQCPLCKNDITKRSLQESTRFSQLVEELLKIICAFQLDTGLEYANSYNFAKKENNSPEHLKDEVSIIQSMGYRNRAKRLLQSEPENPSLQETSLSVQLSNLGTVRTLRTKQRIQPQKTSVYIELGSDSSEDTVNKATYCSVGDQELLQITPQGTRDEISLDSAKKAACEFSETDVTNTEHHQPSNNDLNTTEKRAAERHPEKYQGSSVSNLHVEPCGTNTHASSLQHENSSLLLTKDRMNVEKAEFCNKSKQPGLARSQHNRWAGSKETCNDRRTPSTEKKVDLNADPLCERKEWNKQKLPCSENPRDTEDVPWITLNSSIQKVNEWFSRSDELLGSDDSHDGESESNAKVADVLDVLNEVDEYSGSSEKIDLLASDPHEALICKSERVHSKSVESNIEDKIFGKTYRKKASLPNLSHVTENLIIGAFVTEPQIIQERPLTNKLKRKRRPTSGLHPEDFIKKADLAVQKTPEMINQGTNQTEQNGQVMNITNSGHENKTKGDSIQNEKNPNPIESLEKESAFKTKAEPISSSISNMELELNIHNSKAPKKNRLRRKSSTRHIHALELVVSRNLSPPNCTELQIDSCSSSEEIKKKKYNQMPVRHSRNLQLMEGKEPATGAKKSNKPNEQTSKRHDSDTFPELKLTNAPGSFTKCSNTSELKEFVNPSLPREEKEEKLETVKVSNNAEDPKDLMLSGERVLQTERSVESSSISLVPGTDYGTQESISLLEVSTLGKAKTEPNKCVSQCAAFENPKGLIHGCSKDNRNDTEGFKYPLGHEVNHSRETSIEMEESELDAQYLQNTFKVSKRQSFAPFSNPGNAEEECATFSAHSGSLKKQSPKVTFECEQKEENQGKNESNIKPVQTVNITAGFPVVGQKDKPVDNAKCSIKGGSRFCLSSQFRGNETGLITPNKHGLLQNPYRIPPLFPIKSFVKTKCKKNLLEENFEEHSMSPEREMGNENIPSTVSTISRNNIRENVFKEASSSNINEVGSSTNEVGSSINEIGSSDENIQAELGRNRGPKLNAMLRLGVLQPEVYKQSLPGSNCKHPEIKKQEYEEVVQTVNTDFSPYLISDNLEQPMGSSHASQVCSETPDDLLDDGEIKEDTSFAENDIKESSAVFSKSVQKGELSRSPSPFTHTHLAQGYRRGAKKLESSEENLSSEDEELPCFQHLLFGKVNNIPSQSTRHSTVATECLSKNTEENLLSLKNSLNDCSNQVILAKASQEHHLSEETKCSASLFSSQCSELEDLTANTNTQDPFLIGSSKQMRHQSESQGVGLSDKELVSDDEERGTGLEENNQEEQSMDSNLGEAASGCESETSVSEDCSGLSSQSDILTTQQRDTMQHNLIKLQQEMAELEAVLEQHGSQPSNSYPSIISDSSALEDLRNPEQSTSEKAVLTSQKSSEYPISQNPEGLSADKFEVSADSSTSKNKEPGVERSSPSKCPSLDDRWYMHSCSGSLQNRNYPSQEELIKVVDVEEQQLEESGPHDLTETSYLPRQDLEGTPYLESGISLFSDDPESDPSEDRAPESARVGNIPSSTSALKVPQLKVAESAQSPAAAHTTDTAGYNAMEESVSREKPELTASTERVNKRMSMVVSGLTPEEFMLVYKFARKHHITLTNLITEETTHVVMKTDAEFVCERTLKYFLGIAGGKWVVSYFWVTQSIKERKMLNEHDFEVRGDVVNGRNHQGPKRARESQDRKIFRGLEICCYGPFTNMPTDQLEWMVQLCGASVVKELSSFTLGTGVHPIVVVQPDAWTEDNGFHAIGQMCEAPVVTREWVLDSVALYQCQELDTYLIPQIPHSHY
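Fluorescence polarization: 100 nM His-tagged BRCA1 BRCT with 100 nM TAMRA-labelled phospho-BACH1 decapeptide, phosphate buffer pH 7.3 with 150 mM NaCl, DTT, 0.01% Tween 20; 12 min RT. Binding inhibition seen as FP decrease.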
DNA Pol III inh = inhibitors of bacterial DNA polymerase III holoenzyme; hit rate 0.25% among 71,000; Potency, µM (top dose mostly 57.1 µM), without a hit: at the top dose activity change, negative = inhibition; reconstituted DNA polymerase III holoenzyme replication, biochemical; note: potency is the fitted concentration of half-maximal effect; % is set by controls: 0 for no effect and ±100 for the full control effect
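Reconstituted *E. coli* holoenzyme (0.35 nM Pol III, 1 nM beta, 154 nM SSB, 2 nM primase) was preincubated with compound for 15 min at RT. Synthesis on 1.4 nM ssM13Gori ran 35 min, then was stopped with PicoGreen/EDTA and read as dsDNA fluorescence.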
Tau fil binding = binds recombinant human tau filaments; AID 596; recombinant tau filaments, thioflavin S fluorescence, 15 h; filaments grown with octadecylsulfate alongside compound; P10636; Potency, µM (highest dose often 57.1 µM), without a hit: at the highest dose activity change, negative = inhibition; hit rate 2% among 71,000;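 note: potency is the fitted concentration of half-maximal effect; % is set by controls: 0 for no effect and ±100 for the full control effect; actives lower thioflavin S fluorescence by blocking filaments or displacing dye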
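His-tagged recombinant human tau (exons 2, 3 and 10 included), 1 uM, was induced to fibrillize by 30 uM sodium octadecylsulfate with compound present. After 15 h at 37 C, thioflavine S fluorescence (ex 450, em 510 nm) was read.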
BRCT PPI green = BRCA1 BRCT-phosphoprotein interaction inhibition; Potency, µM (doses to about 76.9 µM), without a hit: at the top dose activity change, negative = inhibition, most hits filed as inhibitors; P38398; hit rate 0.05% among 75,000; BRCA1 BRCT-phosphopeptide binding, green fluorescence polarization;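 note: potency is the fitted concentration of half-maximal effect; plate controls were peptide without protein for full effect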
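Compounds were incubated for 12 min at room temperature with a complex of 100 nM fluorescein-tagged pBACH1 decapeptide and 250 nM His-tagged BRCT protein. Buffer was phosphate pH 7.3 with EDTA, DTT and Tween 20. Disruption of binding lowers the polarization signal.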
The depositor's hits bear a star; i = inactive; u = inconclusive; x = no result shown; [ ] = remark or other dose. Sampled rows, rich in hits. Any-hit rate of the full collection: about 3.3%. Calls come from the whole dose curve; as a rule, active = well fitted curve in the direction sought with a large enough effect; inconclusive = small, poorly fitted or top-dose-only effect, or another doubt; inactive = no such curve, though single readings can be large; an effect the other way counts as inactive or inconclusive.

SMILES	TsaE inh	15-hLO inh	BRCT inh red	DNA Pol III inh	Tau fil binding	BRCT PPI green
O=C(c1ccc(-n2c(=O)c(=O)[nH]c3ccccc32)cc1)N1CCCN(Cc2ccccc2)CC1	x	-2.2%	-2.3%	x	x	0.1%
COc1cc(CNc2ccc3[nH]c(=O)[nH]c3c2)ccc1OCC(=O)NC(C)(C)C	i	25.1µM*	-3.9%	-17.4%	12.6µM*	-0.2%
CCN(CC)c1nc(N(CC)CC)[nH]c(=O)n1	i	12.6µM*	-3.9%	1.0%	5.0%	-0.7%
COC(=O)c1ccccc1NC(=O)CNc1cc(Cl)ccc1N1CCOCC1	i	-29.8%	-0.5%	-2.9%	15.8µM*	-0.7%
CC1CN(c2nc3ccccc3nc2C(C#N)C(=O)NCc2ccc3c(c2)OCO3)CC(C)O1 (stereo unspecified)	i	-5.7%	-1.0%	5.4%	-19.9%	2.3%
O=C(COC(=O)c1ccccc1Oc1ccccc1)NCc1ccco1	i	12.6µM*	0.1%	-4.9%	2.8%	2.8%
CCOC(=O)c1ccc(N=Cc2nc3ccccc3n2C)cc1	i	8.1%	-2.5%	-2.8%	-1.3%	-2.6%
COC(=O)C(C#N)c1nc2ccccc2nc1N1CCCC1 (stereo unspecified)	i	-17.1%	-0.5%	-6.7%	15.8µM*	0.2%
N#CC1=C(N)OC2=C(C(=O)CCC2)C12CCN(C(=O)OCc1ccccc1)CC2	i	25.1µM*	-1.4%	-1.2%	-18.0%	2.4%
CO[C@H]1COC(=O)[C@@H](CCSC)NC(=O)C/C=C\[C@@H](C)COC(=O)[C@@H](OCc2ccccc2)/C=C\[C@@H]1C	x	0.3%[11.4 µM]	0.9%[15.4 µM]	x	x	-0.8%[15.4 µM]
OC(Cc1ccccc1)(Cc1ccccc1)c1ccccc1	i	-7.4%[11.4 µM]	0.5%[15.4 µM]	-5.1%[11.4 µM]	11.1%[11.4 µM]	-2.0%[15.4 µM]
COc1ccc(CNc2cc(-c3ccccc3OC)ncn2)c(OC)c1	i	25.1µM*	0.2%	1.9%	-0.1%	-1.8%
Cc1ccc(-c2cn(S(=O)(=O)c3cccc4nsnc34)nc2N)cc1	i	-13.5%	-0.3%	0.7%	15.8µM*	-2.7%
O=C(Nc1ccccc1)C1=C(O)CC(c2ccco2)CC1=Nc1ccccc1 (stereo unspecified)	i	3.16µM*	-3.4%	-12.3%	u	3.1%
C=CCOC(=O)C(C#N)c1nc2ccccc2nc1N1CCN(Cc2ccc3c(c2)OCO3)CC1 (stereo unspecified)	i	-5.5%	2.2%	-6.8%	1.26µM*	2.7%
Clc1ccc2nc(NC3=NCN(CCN4CCOCC4)CN3)nc(-c3ccccc3)c2c1	i	3.7%	0.3%	-5.1%	7.94µM*	-0.9%
O=C(COC(=O)c1ccco1)Nc1ccc2c(c1)OCO2	u	-10.4%	1.0%	-4.3%	-17.7%	2.1%
CN(C)/C=C1\C(=O)c2ccc(N(C)C)nc2CC1c1ccccc1 (stereo unspecified)	i	5.01µM*	-0.7%	-4.3%	162.2%	12.2%
CCC(=O)O[C@@]1(C(=O)SCF)[C@@H](C)C[C@H]2[C@@H]3C[C@@H](F)C4=CC(=O)C=C[C@@]4(C)[C@]3(F)[C@@H](O)C[C@]21C	i	8.7%[25.6 µM]	0.1%[34.4 µM]	-1.0%[25.6 µM]	33.3%[25.6 µM]	-1.3%[34.4 µM]
O=C1C=CC(=Nc2cccc3c(N=C4C=CC(=O)O4)cccc23)O1	i	u	-0.8%[15.4 µM]	-8.4%[11.4 µM]	-2.4%[11.4 µM]	0.9%[15.4 µM]
CCOC(=O)c1nn(-c2ccc(OC)cc2)c(=O)c2c(N)scc12	i	7.94µM*	-2.1%	-1.6%	15.8µM*	-2.4%
CC(=O)N1[C@H](Cc2ccccc2)C=C[C@]1(C)C(=O)NCc1cc(F)cc(C(F)(F)F)c1	i	-12.3%	0.2%	-8.4%	-5.2%	-3.8%
COc1cccc(C2c3c(oc4cc(C)c(C)cc4c3=O)C(=O)N2CCCN(C)C)c1 (stereo unspecified)	i	10.0%	0.3%	-3.6%	-29.3%	-1.7%
O=C(OCC#CCSc1nc2ccccc2s1)c1ccco1	u	-0.7%	0.2%	8.1%	-6.6%	1.2%
c1ccc2sc(SCSc3nc4ccccc4s3)nc2c1	i	-25.1%[11.4 µM]	1.1%[15.4 µM]	-6.8%[11.4 µM]	-1.7%[11.4 µM]	-1.2%[15.4 µM]
SMILES	TsaE inh	15-hLO inh	BRCT inh red	DNA Pol III inh	Tau fil binding	BRCT PPI green
c1ccc(-c2noc(CN3CCN(c4ccccc4)CC3)n2)cc1	i	1.2%	1.1%	-0.8%	4.5%	-1.9%
COc1ccccc1-n1c(N)c(C(N)=O)sc1=S	i	-28.2%	1.8%	-0.8%	8.1%	-2.3%
CSc1nc(C)cc(Nc2ccc(O)c(CN3CCCCC3)c2)n1	i	19.7%[11.4 µM]	-1.6%[15.4 µM]	-9.7%[11.4 µM]	-5.9%[11.4 µM]	-2.0%[15.4 µM]
c1ccc2sc(SN3CCOCC3)nc2c1	i	2µM*	-1.1%	-3.6%	-10.8%	-1.3%
N#CC(C(=O)OCc1ccccc1)c1nc2ccccc2nc1N1CCOCC1 (stereo unspecified)	i	-15.5%	-0.1%	-5.1%	2µM*	-4.4%
C=CCSc1nnc2nc3c(nn12)c1cc(C)ccc1n3CC=C	i	-13.9%	-2.4%	-7.6%	6.31µM*	-1.5%
O=C(O)CN(CC(=O)O)c1ccccc1	i	6.8%[11.4 µM]	0.8%[15.4 µM]	-1.0%[11.4 µM]	-7.5%[11.4 µM]	1.7%[15.4 µM]
C=CCn1c2ccccc2c2nnc(SCC(=O)NC(C(=O)OC)C(C)C)nc21 (stereo unspecified)	i	-1.7%	0.7%	-9.0%	8.2%	-1.9%
O=c1[nH]cc(CS(=O)(=O)Cc2c[nH]c(=O)[nH]c2=O)c(=O)[nH]1	i	8.2%[11.4 µM]	0.8%[15.4 µM]	-2.4%[11.4 µM]	0.1%[11.4 µM]	0.0%[15.4 µM]
c1csc(-c2nc3nc4ccccc4nc3n2Cc2ccc3c(c2)OCO3)c1	i	-21.9%	-1.4%	2.5%	3.16µM*	1.5%
Cn1cnc([N+](=O)[O-])c1SCC(=O)O	i	-0.2%[11.4 µM]	1.0%[15.4 µM]	-5.1%[11.4 µM]	-5.1%[11.4 µM]	1.9%[15.4 µM]
COc1ccc(N2CCN(Cc3nc(-c4ccc(Cl)cc4Cl)no3)CC2)cc1	i	-8.2%	-0.5%	6.1%	12.6µM*	-7.8%
COc1ccc(C2c3c(oc4ccccc4c3=O)C(=O)N2c2ccc(C)cn2)cc1OC (stereo unspecified)	i	0.9%	-2.4%	-0.5%	6.31µM*	-1.6%
Cn1c(=O)c(C(=O)COC(=O)c2cc(-c3ccco3)nc3ccccc23)c(N)n(Cc2ccccc2)c1=O	x	x	1.4%	x	x	5.5%
Cc1noc(C)c1COC(=O)Cc1ccc(Cl)c(Cl)c1	i	25.1µM*	0.3%	12.1%	6.5%	1.8%
CCOC(=O)c1nn(-c2ccc(OC)cc2)c(=O)c2c(NC(=O)c3ccco3)scc12	i	-2.7%	0.0%	1.2%	-9.7%	-1.3%
N#Cc1c(-c2ccco2)cc(C2CC2)nc1SCC(=O)c1ccccc1	i	15.8µM*	-0.9%	-2.1%	43.9%	6.9%
